Rows were chosen to be rich in hits. Some 5.8% of all compounds tested hit in one or more screens of this group.
PINK1 modulator: PINK1 expression modulation; Potency, µM (top dose mostly 76.6 µM), inactives show at the highest dose activation (PINK1 increase), usual class: activators; hit rate 0.2% among 410,000; PINK1 immunofluorescence, high-content cytometry, 24 h; active means well fitted activation curve with a large enough effect; inconclusive means small, poorly fitted or top-dose-only effect; cell line not stated here; further: % of control where 0% means no effect; nearly all actives have a fitted effect of over 65% in size
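PINK1 protein, normally rapidly degraded, was detected by immunofluorescence after 24 hour compound treatment of a stable cell line. Titration data (5 concentrations) came from laser-scanning cytometry, with CCCP-treated wells as controls.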
KB-3-1 cytotox: KB-3-1 parental cell cytotoxicity; KB-3-1 viability, CellTiter-Glo ATP luminescence, 72 h; Potency, µM (highest dose often 46.1 µM), actives largely listed as cytotoxic; hit rate 1.4% among 400,000; AID 1347075; further: on the % scale 0 is the no-effect control and ±100 the full control effect; nearly all actives have a fitted effect of over 60% in size
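Multi-concentration cytotoxicity screen in KB-3-1 cells grown in DMEM lacking phenol red with 10% FBS. After 72 h at 37 °C with compound, ATP-dependent luminescence was recorded.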
SW480 rerep: inducers of DNA re-replication in SW480 colon cancer cells. SW480 DNA re-replication, Hoechst DNA content imaging, 48 h. AID 624297. hit rate 1.8% among 340,000. Potency, µM (doses to about 46.1 µM), inactives show top-dose re-replication activation, actives largely listed as activators; further: % of control where 0% means no effect; nearly all actives have a fitted effect of over 55% in size
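Image-based read-out: total Hoechst fluorescence of nuclei (405 nm excitation, 500-530 nm emission), with hits raising the fraction of high-intensity nuclei. SW480 colon cells incubated 48 hr with compounds at 37 C.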
ALOX12 inh: blocks human arachidonate 12S-lipoxygenase. P18054. purified 12hLO, xylenol orange hydroperoxide absorbance. Potency, µM (series often up to 108 µM), for the others: at the highest dose activity change, negative = inhibition, hits mostly inhibitors. hit rate 1.1% among 580,000; further: on the % scale 0 is the no-effect control and ±100 the full control effect
Target sequence (P18054 whole entry, looked up): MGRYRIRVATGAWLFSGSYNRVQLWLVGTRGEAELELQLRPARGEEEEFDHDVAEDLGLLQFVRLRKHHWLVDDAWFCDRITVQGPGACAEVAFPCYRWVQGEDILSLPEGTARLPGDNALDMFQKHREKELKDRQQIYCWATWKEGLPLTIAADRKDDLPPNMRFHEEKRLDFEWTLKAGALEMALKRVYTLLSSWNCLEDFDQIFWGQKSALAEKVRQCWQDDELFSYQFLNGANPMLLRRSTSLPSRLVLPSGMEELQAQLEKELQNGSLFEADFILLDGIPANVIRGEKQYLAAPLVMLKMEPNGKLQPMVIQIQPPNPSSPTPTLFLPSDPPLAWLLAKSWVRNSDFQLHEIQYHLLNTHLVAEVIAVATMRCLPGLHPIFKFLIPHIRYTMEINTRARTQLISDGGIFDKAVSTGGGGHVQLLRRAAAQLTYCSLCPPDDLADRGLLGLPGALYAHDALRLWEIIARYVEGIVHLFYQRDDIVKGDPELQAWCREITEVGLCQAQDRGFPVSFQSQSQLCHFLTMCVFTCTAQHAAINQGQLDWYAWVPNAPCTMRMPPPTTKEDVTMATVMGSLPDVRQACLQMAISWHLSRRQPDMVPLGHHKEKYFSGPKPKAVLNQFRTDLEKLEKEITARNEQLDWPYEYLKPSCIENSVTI
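Purified human 12hLO at 150 nM in 25 mM Hepes, 0.01% Triton X-100, pH 7.0, preincubated 15 min at room temperature with compound. Reaction started with 40 uM arachidonic acid, 30 min at room temperature. Hydroperoxide measured by Fe-xylenol orange, 573/405 nm absorbance ratio.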
KB-V1 MDR tox: kills drug-selected multidrug resistant KB-V1 cells | KB-V1 MDR cells viability, CellTiter-Glo, 72 h | Potency, µM (top dose mostly 46.1 µM), most hits filed as cytotoxic | hit rate 3.4% among 400,000 | AID 1347076; further: on the % scale 0 is the no-effect control and ±100 the full control effect; nearly all actives have a fitted effect of over 60% in size
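Compound-treated KB-V1 multidrug-resistant cells, 72 h, 37 degrees C; viability by CellTiter-Glo. Fitted qHTS curves give the values.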
MCF10A rerep: inducers of DNA re-replication in MCF 10A breast cells | Potency, µM (highest dose often 46.1 µM), inactives show top-dose activity, positive = re-replication, most hits filed as activators | hit rate 2.9% among 350,000 | MCF 10A DNA re-replication, Hoechst nuclear intensity, 48 h; further: % of control where 0% means no effect; nearly all actives have a fitted effect of over 50% in size
Starred values were filed as active, the others as inactive; [ ] = another dose, or the depositor's remark. Unless noted, the call rests on the fitted dose curve; in most records, active means well fitted curve in the direction sought with a large enough effect; inconclusive means small, poorly fitted or top-dose-only effect, or another doubt; inactive means no such curve, though single readings can be large; an effect the other way counts as inactive or inconclusive. Potency means the concentration at half of the fitted maximal effect.

Results for CCC(Sc1nc2ccccc2s1)C(=O)Nc1nnc(C)s1 (configuration not stated) ?
PINK1 modulator: 0.0%[38.3 µM]; KB-3-1 cytotox: inactive; SW480 rerep: -0.7%; ALOX12 inh: 0.0%; KB-V1 MDR tox: 16.4µM*; MCF10A rerep: inconclusive

How did Cc1ccc(Cl)cc1N1CCN(C(=O)c2cc3c(=O)n(C)c4ccccc4c3n2C)CC1 do in these assays?
PINK1 modulator: 4.2%; KB-3-1 cytotox: inconclusive; SW480 rerep: -6.4%; ALOX12 inh: 378.1%; KB-V1 MDR tox: 2.59µM*; MCF10A rerep: -3.9%

How did O=C(Nc1ccc2oc(-c3ccccc3F)nc2c1)c1ccccc1 do in these assays?
ALOX12 inh: -27.5%

How did COC(=O)c1c(C)[nH]c(C(=O)CSc2cc(F)ccc2F)c1C do in these assays?
ALOX12 inh: 42.3%

How did Cc1ccc(S(=O)(=O)CC(=O)Nc2nc(-c3ccccc3)cs2)cc1 do in these assays?
PINK1 modulator: 1.2%; KB-3-1 cytotox: inactive; SW480 rerep: 15.6%; ALOX12 inh: 0.0%; KB-V1 MDR tox: 18.4µM*; MCF10A rerep: -11.3%

Results for O=C(Cc1cccs1)Nc1nc(-c2ccc(F)c(F)c2)cs1 ?
PINK1 modulator: 11.2%; KB-3-1 cytotox: inconclusive; SW480 rerep: 2.0%; ALOX12 inh: inconclusive; KB-V1 MDR tox: inconclusive; MCF10A rerep: 8.4%

What do the screens show for `CCC(Sc1nc2ncccc2[nH]1)C(=O)Nc1cccc(OC)c1` (configuration not stated)?
PINK1 modulator: 0.7%; ALOX12 inh: -11.8%

Results for CCCN1C(=O)/C(=C/c2nc3ccccc3c(=O)[nH]2)c2ccccc21 ?
PINK1 modulator: 7.4%; KB-3-1 cytotox: inactive; SW480 rerep: 0.3%; ALOX12 inh: inconclusive; KB-V1 MDR tox: inactive; MCF10A rerep: -2.0%

How did O=C1C(=O)N(CNc2ccccn2)c2ccccc21 do in these assays?
PINK1 modulator: -2.2%; KB-3-1 cytotox: inconclusive; SW480 rerep: 11.6µM*; ALOX12 inh: 57.2%; KB-V1 MDR tox: inactive; MCF10A rerep: 7.31µM*

What do the screens show for `C[N+]1=C(/C=C/Nc2ccccc2Cl)C(C)(C)c2ccccc21`?
PINK1 modulator: inconclusive; KB-3-1 cytotox: inactive; SW480 rerep: 8.2%; ALOX12 inh: inconclusive; KB-V1 MDR tox: inconclusive; MCF10A rerep: 5.3%

Results for COc1ccc(Cc2nnc(SCC(=O)Nc3ccc(F)c(F)c3)n2C)cc1 ?
ALOX12 inh: -2.7%

How did Cc1ccccc1NC(=O)c1cc(C(=O)c2cc(Cl)ccc2O)cn(-c2ccccc2C)c1=O do in these assays?
PINK1 modulator: 15.8µM*; KB-3-1 cytotox: inactive; ALOX12 inh: -13.4%; KB-V1 MDR tox: 9.2µM*; MCF10A rerep: 22.9%

What do the screens show for `Cc1cc(C(=O)CSc2ncnc3ccccc23)c(C)n1CC(F)(F)F`?
ALOX12 inh: -27.7%

Results for CN1c2cccc3cccc(c23)N(C)C1(C)C ?
PINK1 modulator: 0.5%; KB-3-1 cytotox: inactive; SW480 rerep: -5.0%; ALOX12 inh: -22.6%; KB-V1 MDR tox: inactive; MCF10A rerep: 7.3%

Results for CCc1cc2c(N=Nc3c(O)[nH]c4ccccc34)ncnc2s1 ?
PINK1 modulator: inconclusive; KB-3-1 cytotox: inconclusive; SW480 rerep: -9.3%; ALOX12 inh: 29.2%; KB-V1 MDR tox: 6.51µM*; MCF10A rerep: inconclusive

What do the screens show for `COc1ccc(NC(=O)CSc2nc3ccccc3nc2N2CCCC2)cc1`?
PINK1 modulator: 4.8%; KB-3-1 cytotox: inactive; SW480 rerep: 2.6%; ALOX12 inh: 25.9%; KB-V1 MDR tox: inactive; MCF10A rerep: 24.7%

Results for CCOC(=O)NCc1ccc(S(=O)(=O)Nc2ccccc2C)cc1 ?
PINK1 modulator: -2.3%; KB-3-1 cytotox: inactive; SW480 rerep: 1.5%; ALOX12 inh: 0.0%; KB-V1 MDR tox: 23.1µM*; MCF10A rerep: 1.1%

Results for CCn1nc(C(=O)Nc2cccc(S(=O)(=O)N3CCCC3)c2)c2ccccc2c1=O ?
PINK1 modulator: 1.9%; KB-3-1 cytotox: inactive; SW480 rerep: -12.8%; ALOX12 inh: 176.2%; KB-V1 MDR tox: inconclusive; MCF10A rerep: 4.3%

How did COC(=O)c1cccc(NC(=O)c2ccc3c(c2)N(C)C2CCCCCN2C3=O)c1 (configuration not stated) do in these assays?
ALOX12 inh: 34.9%

Results for N#Cc1c(N)nc2c(c1-c1cccc(O)c1)CCCCCC2 ?
KB-3-1 cytotox: inactive; SW480 rerep: -12.5%; ALOX12 inh: -3.9%; KB-V1 MDR tox: inactive; MCF10A rerep: -1.5%

How did C/C(=N\NC(=O)C(C)Nc1cccc(Cl)c1)c1ccc([N+](=O)[O-])cc1 (configuration not stated) do in these assays?
PINK1 modulator: 10.6%; KB-3-1 cytotox: inactive; SW480 rerep: -123.9%; ALOX12 inh: -21.0%; KB-V1 MDR tox: 18.4µM*; MCF10A rerep: -80.9%

How did Cc1ccc(-c2cc(-c3ccc(Cl)cc3)c(C#N)c(N)n2)o1 do in these assays?
PINK1 modulator: 9.0%; KB-3-1 cytotox: inactive; SW480 rerep: 2.59µM*; ALOX12 inh: inconclusive; KB-V1 MDR tox: inactive; MCF10A rerep: 2.91µM*

What do the screens show for `N#Cc1ccc(CSc2ccc3c(c2)OCCCO3)cc1`?
ALOX12 inh: -18.8%

How did Cn1nc([N+](=O)[O-])nc1Sc1nnc(-c2ccccc2)o1 do in these assays?
PINK1 modulator: -1.9%; KB-3-1 cytotox: inconclusive; SW480 rerep: 4.11µM*; ALOX12 inh: -2.6%; KB-V1 MDR tox: inactive; MCF10A rerep: inconclusive

How did Cc1cc(Cl)c2[nH]ncc2n1 do in these assays?
ALOX12 inh: 10.1%

How did COc1ccc(-c2nc(C#N)c(N3CCc4ccccc4C3)o2)cc1OC do in these assays?
PINK1 modulator: -24.0%[38.3 µM]; KB-3-1 cytotox: inactive; SW480 rerep: 7.5%; ALOX12 inh: 0.0%; KB-V1 MDR tox: 2.06µM*; MCF10A rerep: inconclusive

What do the screens show for `COC(=O)C1=C(C)N(Cc2ccc(C)cc2)C(=O)/C1=C\c1ccc(O)c(OC)c1`?
PINK1 modulator: 27.5%; KB-3-1 cytotox: inactive; SW480 rerep: 1.2%; ALOX12 inh: 28.2µM*; KB-V1 MDR tox: inconclusive; MCF10A rerep: inconclusive

Results for CC(C)c1nnc(NC(=O)C2CCN(c3cnccn3)CC2)s1 ?
PINK1 modulator: 1.7%; KB-3-1 cytotox: inactive; SW480 rerep: -0.8%; ALOX12 inh: -1.7%; KB-V1 MDR tox: 23.1µM*; MCF10A rerep: -1.2%

Results for CO/N=C/c1ccc(C(=O)Oc2ccc(Cl)cc2C)cc1 ?
ALOX12 inh: -4.6%

High-throughput results deposited in PubChem BioAssay by National Center for Advancing Translational Sciences (NCATS).
